Cruzain inh noDet – inhibitors of Trypanosoma cruzi cruzain without detergent; P25779; purified cruzain, Z-FR-AMC fluorescence, no detergent; Potency, µM, inactives show max response, negative = inhibition, usual class: inhibitors; hit rate 2.3% among 200,000; AID 1476;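 also: plate controls were enzyme without inhibitor for no effect and buffer without enzyme for full effect; nearly all actives have a fitted effect of over 40% in size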
Target sequence (P25779 123-467 limits assumed): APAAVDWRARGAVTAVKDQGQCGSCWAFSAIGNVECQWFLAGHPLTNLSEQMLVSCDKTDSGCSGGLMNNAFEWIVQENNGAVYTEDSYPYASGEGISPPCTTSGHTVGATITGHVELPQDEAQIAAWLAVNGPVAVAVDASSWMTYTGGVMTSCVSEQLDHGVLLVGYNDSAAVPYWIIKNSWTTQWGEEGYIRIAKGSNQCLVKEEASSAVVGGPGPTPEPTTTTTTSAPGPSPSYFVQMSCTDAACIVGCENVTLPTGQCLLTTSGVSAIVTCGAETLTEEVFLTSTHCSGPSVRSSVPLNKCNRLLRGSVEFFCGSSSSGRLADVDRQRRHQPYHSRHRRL
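Purified cruzain at 1.5 nM, pre-incubated 15 min with compound at room temperature in 100 mM sodium acetate pH 5.5, 5 mM DTT, 0.00005% Triton X-100. Reaction started with 2 uM Z-FR-AMC; AMC fluorescence increase over 60 s gives rate.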
Cruzain Triton – cruzain (T. cruzi) inhibition with detergent; AID 1478; Potency, µM, without a hit: max response, negative = inhibition, actives largely listed as inhibitors; P25779; purified cruzain, Z-FR-AMC fluorescence, 0.01% Triton; hit rate 0.43% among 200,000;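 also: plate controls were neutral wells for no effect and buffer without enzyme for full effect; nearly all actives have a fitted effect of over 40% in size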
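Enzyme 1.5 nM, Z-FR-AMC 2 uM, NaOAc 100 mM pH 5.5, DTT 5 mM, Triton X-100 0.01%; 15 min RT compound preincubation; kinetic ex360/em450, 60 s delta.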
The depositor's hits bear a star; u = inconclusive. Shown are actives, neighbours in structure and some others; about 2.6% of the full set was active somewhere. Calls follow the shape of the dose curve; as a rule, active = well fitted curve in the direction sought with a large enough effect; inconclusive = small, poorly fitted or top-dose-only effect, or another doubt; inactive = no such curve, though single readings can be large; an effect the other way counts as inactive or inconclusive. Potency is read from the fitted curve at half-maximal effect.

SMILES | Cruzain inh noDet | Cruzain Triton
CC1CCN(S(=O)(=O)c2ccc(S(=O)(=O)NCc3ccccc3)cc2)CC1 | 16µM* | 4%
CCCCCC(=O)Nc1nc(C)c(-c2csc(Nc3ccccc3OC)n2)s1 | 13µM* | -2%
O=C(Cc1ccccc1)NC(=S)Nc1cc(C(F)(F)F)ccc1Cl | -4% | -1%
COc1ccc(CNC(=O)c2ccc(NC(=O)N3CCSc4ccccc43)cc2)cc1 | -25% | -6%
Cc1ccc(NC(=S)/C(=C(\[O-])c2ccc(C)c([N+](=O)[O-])c2)[n+]2ccccc2)cc1C | 25µM* | -6%
CC(=O)SC1CC2=CC(=O)CC[C@@]2(C)C2CC[C@@]3(C)[C@@H](CC[C@@]34CCC(=O)O4)C12 (stereo not given in full) | 1% | 3%
Cn1c(O)c(N=NC(=O)c2cc(-c3cccs3)nc3ccccc23)c2ccccc21 | 10µM* | -1%
C/C(=N\NC(=O)c1ccc(Cl)cc1)c1ccc(Br)s1 | u | 5%
O=C(NCCSc1c[nH]c2ccccc12)c1ccccc1Cl | 0% | -9%
CC(=O)Nc1ccc(NC(=O)C(C)OC(=O)CNC(=O)c2sc3ccccc3c2Cl)cc1 (stereo not given) | 10µM* | 11µM*
N#Cc1cc([N+](=O)[O-])ccc1Oc1cccc(/C=N/NC(=O)c2cccc(Cl)c2)c1 | 25µM* | 2%
N#C/C(=C\c1ccc(Oc2ccc(C(F)(F)F)cc2[N+](=O)[O-])cc1)c1nc2ccccc2[nH]1 | u | 2%
O=C(NCc1ccccc1)C(=O)Nc1c2c(nn1-c1ccccc1)CSC2 | u | -2%
COc1ccc(OC)c(C2CC(=O)c3c([nH]c(C(=O)OCC4CCCCC4)c3C)C2)c1 (stereo not given) | -15% | 2%
COC(=O)c1ccc(NC(=O)CCc2c(C)nn(-c3ccc(N4CCOCC4)nn3)c2C)cc1 | -2% | -2%
N#Cc1ccccc1NC(=O)C(=O)NCCc1csc(-c2ccc(F)cc2)n1 | -1% | -1%
CCCCN(C)CC(O)Cn1cc(/C=C/C(=O)c2ccc(OCC)cc2)c2ccccc21 (stereo not given) | -7% | -12%
COc1ccc(NC(=O)c2cc3c(s2)-c2c(C)cccc2OC3)cc1Cl | 11% | -1%
Fc1ccc(-n2ncc3c(Nc4ccc(Oc5ccc(Cl)cc5)cc4)ncnc32)cc1 | -4% | 0%
COc1ccc2c(CNCc3cccs3)c(C(=O)O)n(Cc3ccccc3C)c2c1 | -8% | -2%
CC(=O)c1sc(NC(=O)c2cc(-c3ccccc3)nn2-c2ccccc2)nc1C | -16% | -6%
CCOC(=O)c1c(-c2ccc(OCC)cc2)csc1NC(=O)CCN1C(=O)c2ccccc2C1=O | u | -4%
CCc1ccccc1NC(=O)CCS(=O)(=O)c1cccc2nonc12 | -1% | -2%
Cc1ccc(-c2cc(C(=O)OCC(=O)Nc3ncc(C(F)(F)F)cc3Cl)c3ccccc3n2)cc1 | u | -3%
Cc1nc2ccn(Cc3cccs3)c(=O)c2cc1C(=O)N1CCN(c2ccccc2F)CC1 | u | -7%
SMILES | Cruzain inh noDet | Cruzain Triton
COc1ccc(-c2csc(Nc3cccnc3)n2)cc1OC | -9% | 2%
COC(=O)c1ccc(-c2ncc(-c3cccc4ccccc34)o2)cc1 | u | 20µM*
COc1ccc(S(=O)(=O)N2CCN(Cc3nc4ccc(C)cc4o3)CC2)cc1 | 15% | -5%
CCC(C(=O)Nc1cc(-c2cn3cccnc3n2)ccc1C)c1ccccc1 (stereo not given) | u | -1%
C=CCNC(=S)N/N=C/c1ccc(-c2cc(Cl)ccc2Cl)o1 | 7.9µM* | 1%
CCc1nn2c(=O)cc(COC(=O)c3ccc(NC(=O)CCc4ccccc4)cc3)nc2s1 | -13% | 1%
Cc1cc(N/C=C/C(=O)c2ccc(Br)cc2)no1 | u | -5%
CS(=O)(=O)N(CC(=O)N/N=C/c1cc([N+](=O)[O-])ccc1Cl)c1ccccc1 | -17% | -7%
C=C[C@@H](C)[C@](C)(O)c1ccccc1 | -15% | 3%
O=S(=O)(c1ccc(F)cc1)N1CCn2c(nc3ccccc32)C1 | 5µM* | 18µM*
COc1ccc(NC(=O)c2ccc(CN(c3cc(Cl)ccc3C)S(=O)(=O)c3ccccc3)cc2)cc1OC | u | 1%
O=C(O)C[C@@H](C(=O)O)C1c2ccccc2-c2ccccc21 | 0% | 0%
CCOc1ccc(N2C(=O)C3C(c4ccccc4)=NN(c4ccccc4)C3C2=O)cc1 (stereo not given) | 20µM* | -20%
COc1cc2c(cc1NC(=O)C(C)N1CCN(S(=O)(=O)c3ccccc3[N+](=O)[O-])CC1)oc1ccccc12 (stereo not given) | 0.79µM* | 3%
COc1ccc(C)cc1S(=O)(=O)N(CC(=O)Nc1cccc([N+](=O)[O-])c1)c1ccc(C)c(C)c1 | 32µM* | -6%
Cc1sc2ncnc(SCC(=O)N3c4ccccc4Sc4ccc(Cl)cc43)c2c1C | 7.9µM* | -4%
CCOC(=O)Cn1nnnc1CN(Cc1ccc(OC)cc1)Cc1cc2cc(C)ccc2[nH]c1=O | u | -8%
Cc1ccc(Nc2sc(C(=O)c3ccccc3)c(N)c2C(N)=O)cc1 | 9% | -1%
Cc1cccc(C(=O)Nc2ccc3oc(-c4ccncc4)nc3c2)c1 | u | 25µM*

High-throughput results: PubChem, National Center for Advancing Translational Sciences (NCATS)
